USP2a inh: USP2a (human) protease inhibition; Potency, µM (titrated, usually from 38.3 µM), without a hit: at the highest dose activity change, negative = inhibition, usual class: inhibitors; AID 463254; O75604; USP2 core, Ub-CHOP2 coupled fluorogenic reporter, 485/531; 0.01% of 330,000 active;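 further: plate controls were DMSO wells for no effect and full inhibition by NEM control for full effect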
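Deubiquitinase activity read as fluorescence (485/531 nm) after Ub-CHOP2 cleavage activates the enterokinase reporter on its substrate; USP2 core 10nM, Ub-CHOP2 and substrate 25nM each, 30min compound preincubation then 60min RT; data normalized to NEM, curves fitted.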
GCN5L2 inh: blocks human GCN5L2 histone acetyltransferase; 0.21% of 390,000 active; Q92830; GCN5L2 HAT assay, ThioGlo1 CoA-SH fluorescence; Potency, µM (titrated, usually from 58.9 µM), inactives show top-dose activity change, negative = inhibition, usual class: inhibitors; further: on the % scale 0 is the no-effect control and ±100 the full control effect
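GCN5L2 (20nM final) in 50mM HEPES, 0.1mM EDTA pH 7.5, 0.01% Tween-20 was preincubated 15 min at room temperature with compound, then given ThioGlo1 (50uM), H3(1-25) peptide (75uM) and acetyl-CoA (70uM); CoA-thiol fluorescence (Ex340/Em540) was read at 0 and 20 min.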
Tb PFK inh-1: inhibitors of T. brucei phosphofructokinase; Potency, µM (doses to about 57.5 µM), for the others: at the top dose activity, negative = inhibition, actives largely listed as inhibitors; 0.17% of 330,000 active; O15648; T. brucei PFK, ADP-Glo luminescence; AID 485367;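 further: 0% = uninhibited 1x PFK enzyme wells and -100% = no-enzyme wells; nearly all actives have a fitted effect of over 60% in size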
Target sequence (O15648 whole entry, looked up): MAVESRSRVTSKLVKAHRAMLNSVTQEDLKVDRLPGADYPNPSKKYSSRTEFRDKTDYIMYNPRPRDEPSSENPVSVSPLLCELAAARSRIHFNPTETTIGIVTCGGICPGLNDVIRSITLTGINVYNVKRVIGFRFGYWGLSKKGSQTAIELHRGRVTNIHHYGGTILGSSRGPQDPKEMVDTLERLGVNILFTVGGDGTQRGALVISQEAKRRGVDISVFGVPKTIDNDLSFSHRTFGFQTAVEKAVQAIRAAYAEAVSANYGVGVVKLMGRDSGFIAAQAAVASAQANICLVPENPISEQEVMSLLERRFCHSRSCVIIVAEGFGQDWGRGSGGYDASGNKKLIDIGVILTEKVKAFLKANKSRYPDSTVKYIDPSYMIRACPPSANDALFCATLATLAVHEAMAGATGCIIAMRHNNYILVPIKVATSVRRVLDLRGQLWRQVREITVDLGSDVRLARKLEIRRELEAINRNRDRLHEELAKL
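Compounds were pin-transferred as a titration series up to 57 uM into substrate buffer (0.5 mM F6P, 0.1 mM ATP, pH 8.0), then 1.25 nM PFK was added and reactions ran 45 min before ADP-Glo detection.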
PGK inhibitor: T. brucei PGK inhibition. PGK/GAPDH coupled, Kinase-Glo luminescence, 60 min. Potency, µM (highest dose often 57.5 µM), without a hit: top-dose activity change, negative = inhibition, most hits filed as inhibitors. 0.043% of 380,000 active. AID 602233; further: on the % scale 0 is the no-effect control and ±100 the full control effect; nearly all actives have a fitted effect of over 60% in size
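Recombinant glycosomal PGK reaction used 1,3-bisphosphoglycerate generated in-well by GAPDH (100nM final) in 100mM TEA pH 7.6, 5mM MgCl2, 0.01% Tween-20. After 60 minutes at room temperature, ATP was read by Kinase-Glo Plus luminescence end-point.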
GLS inhibitor: inhibitors of human glutaminase (GLS); 0.21% of 410,000 active; Potency, µM (series often up to 45.5 µM), for inactives: top-dose activity change, negative = inhibition, most hits filed as inhibitors; AID 624170; O94925; GLS enzymatic activity, qHTS titration; further: on the % scale 0 is the no-effect control and ±100 the full control effect
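hKGA; 45 mM KH2PO4 pH 8.2 + 0.02% Tween-20; cpd via pin tool; 1 mM Gln soln; GluOx/HRP/Amplex Red; RT 30 min; fluor. t0 & final.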
TbPFK ATP: inhibits T. brucei PFK measured by ATP depletion; shares compounds with Tb PFK inh-1; Tb PFK enzyme, ATP depletion, Kinase-Glo Plus luminescence; Potency, µM (series often up to 57.5 µM), for the others: at the top dose inhibition; 47% of 1,100 active; calls by dose curve; further: nearly all actives have a fitted effect of over 60% in size
Tb PFK inh-2: validation of T. brucei phosphofructokinase inhibitors; 41% of 1,100 active; AID 504637; purified T. brucei PFK, ADP-Glo luminescence, 45 min; Potency, µM (series often up to 57.5 µM), for the others: at the highest dose activity change, negative = inhibition, usual class: inhibitors; shares compounds with Tb PFK inh-1;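 further: plate controls were full PFK enzyme control for no effect and no enzyme control for full effect; nearly all actives have a fitted effect of over 60% in size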
An asterisk follows results filed as active; i = inactive; ? = inconclusive; . = no result given; ! = a repeat was not active; [ ] = dose if it differs, or a comment. Hits are enriched below; roughly 0.52% of the tested compounds scored in any of these assays. Unless noted, the call rests on the fitted dose curve; in most records, active means well fitted curve in the direction sought with a large enough effect; inconclusive means small, poorly fitted or top-dose-only effect, or another doubt; inactive means no such curve, though single readings can be large; an effect the other way counts as inactive or inconclusive. Potency means the concentration at half of the fitted maximal effect.

SMILES	USP2a inh	GCN5L2 inh	Tb PFK inh-1	PGK inhibitor	GLS inhibitor	TbPFK ATP	Tb PFK inh-2
CN(C)c1ccc(/C=N\NC(=O)c2ccc(Cn3cc(Cl)cn3)cc2)cc1	1%	-5%	12µM*	-10%	23%	2.7µM*	3.4µM*
Fc1cc2ncn(Cc3ccccc3)c2cc1F	2%	3%	?	-3%	0%	?	?
COC(=O)c1ccccc1NC(=O)c1cccn(Cc2cccc(Cl)c2)c1=O	.	-4%	.	3%	2%	.	.
O=[N+]([O-])/C=C1/NCCN1Cc1ccc(Cl)nc1	4%	-5%	0%	-5%	-13%	.	.
C[C@@H]1[C@H](O)[C@@H](C)C=CC=CCCC=CC=CC=CC=C[C@H](O[C@H]2O[C@@H](C)[C@H](O)[C@@H](N)[C@@H]2O)CC2O[C@](O)(C[C@@H](O)[C@H](O)CC[C@@H](O)C[C@@H](O)C[C@@H](O)CC(=O)O[C@H]1C)C[C@H](O)[C@H]2C(=O)O	.	.	.	.	46%	.	.
C[C@H](NC(N)=O)C(=O)Nc1ccc(N2CCOCC2)c(S(=O)(=O)Nc2ccc(Cl)cc2)c1	1%	-22%	?	-1%	1%	4.3µM*	11µM*
CC(Cc1ccc(C(C)(C)C)cc1)CN1CC(C)OC(C)C1 (configuration not stated)	.	-2%	.	.	.	.	.
NS(=O)(=O)c1ccc(NC(=S)NCc2ccc(Cl)cc2)cc1	4%	-20%	12µM*	-1%	-18%	2.7µM*	5.4µM*
C[C@H]1[C@@H]2Cc3ccc(O)cc3[C@]1(C)CCN2CCc1ccccc1	.	.	.	.	54%[99.4 µM]	.	.
Cc1cc(C(=O)Nc2ccc3c(c2)OCCO3)nn1C(C)(C)C	0%	-7%	2%	i	1%	.	.
CC1CC2CC(=O)C3CCCN4CCCC2[C@]34C1 (some centres not stated)	.	-1%	.	.	.	.	.
Nc1cc(=O)[nH]c(SCC(=O)Nc2ccc(F)c(Cl)c2)n1	1%	-6%[0.501 µM]	?	1%	0%	?	30µM*
CC(C)=CCCC1(C)C=Cc2c(O)c3c(c(CC=C(C)C)c2O1)OC12C(=CC4CC1C(C)(C)OC2(C/C=C(/C)C(=O)O)C4O)C3=O (configuration not stated)	.	13µM*	.	.	.	.	.
COC[C@]12CN(C=O)C3C4C(OC)C1[C@@]3(C1CC3(O)C(OC)C(O)C4(OC(C)=O)C1C3OC(=O)c1ccccc1)[C@@H](OC)CC2O (some centres not stated)	.	-4%	.	.	.	.	.
COc1ccc(C(=O)CSc2nnc(CNc3ccc(F)cc3)o2)cc1	1%	-2%	17µM*	7%	1%	12µM*	24µM*
CCNc1nc(NCC)n2c(SCC(=O)Nc3ccc(OC(F)F)cc3)nnc2n1	4%	-1%	7.6µM*	-24%	-3%	5.4µM*	8.5µM*
Nc1n[nH]c(=S)n1/N=C1/C(=O)Nc2ccccc21	10%	7.1µM*	?	-1%	-25%	3µM*	9.5µM*
Cc1ccc(-c2csc3n[nH]c(=S)n23)cc1	1%	25µM*	?	-5%	?	0.3µM*	0.43µM*
CCCOC(=O)c1cc2c(cn1)[nH]c1ccccc12	.	-25%	.	.	.	.	.
C=CCN1CCC23c4c5ccc(O)c4OC2/C(=N/N=C2\CCC4(O)C6Cc7ccc(O)c8c7C4(CCN6CC=C)C2O8)CCC3(O)C1C5 (configuration not stated)	.	-10%	.	.	.	.	.
Fc1ccc(CCNCc2cccc(Cl)c2)cc1	1%	5%	-23%	-2%	0%	.	.
Cn1cccc1-c1cccnc1	.	-11%	.	.	.	.	.
CCNc1nc(NCC)n2c(SCC(=O)Nc3ccc(C)c(C)c3)nnc2n1	-2%	-16%	13µM*	-9%	-2%	?	?
O=C1[O][Sb-]23[O]C(=O)C([O]2)C2[O][Sb-]4([O]C(=O)C([O]4)C1[O]3)[O]C2=O	.	.	.	.	-7%	.	.
CNC(=S)S	.	4%	.	.	.	.	.
SMILES	USP2a inh	GCN5L2 inh	Tb PFK inh-1	PGK inhibitor	GLS inhibitor	TbPFK ATP	Tb PFK inh-2
O=C(COc1ccc([N+](=O)[O-])cc1)Nc1ccc(S(=O)(=O)N2CCOCC2)cc1	-1%	-6%	?	0%	-5%	21µM*	27µM*
CC(C)=CC1C(C(=O)OCc2coc(Cc3ccccc3)c2)C1(C)C (configuration not stated)	.	-9%	.	.	0%	.	.
COc1cc(C(=S)N2CCN(c3ccccc3Cl)CC2)cc(O)c1O	-17%	-23%	?	-19%	2%	?	?
CCN(C(=O)CN1CCN(c2ccc(O)cc2)CC1)c1c(N)n(Cc2ccccc2)c(=O)[nH]c1=O	-1%	-2%	?	-4%	147%	?	?
O=[N+]([O-])c1cn(Cc2ccc(Cl)cc2)cn1	0%	-7%	?	1%	10%	?	?
CC(C)C[C@H](NC(=O)[C@H](CC(C)C)NC(=O)[C@H](Cc1ccccc1)NC(=O)[C@@H](N)Cc1ccc(O)cc1)C(=O)N[C@@H](CCCN=C(N)N)C(=O)N[C@@H](CC(N)=O)C(=O)N1CCC[C@H]1C(=O)O	.	0%	.	.	.	.	.
CC(=O)CC(c1ccccc1)c1c(O)c2cc(O)ccc2oc1=O (configuration not stated)	.	28%	.	.	.	.	.
CCn1c2ccccc2c2cc(NC(=O)CSc3nnc(C4CC4)n3Cc3ccco3)ccc21	-19%	?	?	6%	14%	?	-28%
Cc1cc([C@@H]2CCCN2C)on1	.	-3%	.	.	.	.	.
COc1cc(SSc2cc(OC)cc([N+](=O)[O-])c2N)c(N)c([N+](=O)[O-])c1	-3%	16µM*	3.4µM*	.	?	2.4µM*	2.7µM*
CC1CCC(C(C)C)C(=O)C1 (configuration not stated)	.	?	.	.	-6%	.	.
CN1C(=O)COc2c(C(=O)N[C@@H]3CN4CCC3CC4)cc(Cl)cc21	.	-5%	.	.	.	.	.
CC1(C)CC(=O)C(C(C2=C(O)CC(C)(C)CC2=O)c2cccs2)C(=O)C1 (configuration not stated)	2%	1%	?	-5%	32%	29%	?
O=C(CSc1ccc(Cl)cc1)NCc1ccco1	-3%	-4%	?	-10%	6%	14%	-17%
CCOc1ccc(C(=O)OCC(=O)NCc2ccco2)cc1OCC	5%	-8%	?	-10%	0%	?	-15%
NS(=O)(=O)c1cc(C(=O)NC2CCSc3ccccc32)ccc1Cl (configuration not stated)	?	?	?	1µM*	?	?	?
OCC(Br)(Br)Br	.	3%	.	.	.	.	.
Cc1c(C(=O)OCc2ccccc2)[nH]c2c1C(=O)CC(c1ccco1)C2 (configuration not stated)	-1%	-16%	?	?	-3%	?	?

Source: PubChem BioAssay
